Assay results as given in PubChem BioAssay AID652154 (Broad Institute, 2013).
Hit rate of the full screen: of about 360,000 compounds, about 4,200 (1.2%) were called active. The full list was thinned out, with actives kept by preference. Values without a mark were called inactive.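 The calls were made as follows: active = mean replicate inhibition at least 60% with every replicate also reaching 60%; inconclusive = only one of the two criteria is met; inactive = mean below 60% and not all replicates reaching 60%.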

Assay: PAX8 transcriptional activity inhibition in RMG-I – RMG-I cells, luciferase, single concentration, primary screen (AID 652154);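 also: luciferase light reporting Pax8 driven TPO promoter activity; plate controls were median of neutral control wells for no effect and mitoxantrone controls for full effect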
Conditions: RMG-I TPO-luciferase reporter, SteadyGlo, 24 h; at 12.6 µM; hits give high values

| Compound | inhibition |
| --- | --- |
| O=C(C(=O)N1CCC(CNC(=O)c2cccnc2Cl)CC1)c1cccs1 | -11.9% |
| C[C@@H]1CN([C@H](C)CO)C(=O)Cc2cc(NC(=O)Nc3ccccc3)ccc2O[C@H]1CN(C)Cc1ccc(Cl)c(Cl)c1 | 8.31% |
| CO[C@H]1CN(C)C(=O)c2cc(NC(=O)c3ccc4c(c3)OCO4)ccc2OC[C@@H](C)N(CCC(F)(F)F)C[C@H]1C | -3.09% |
| C[C@@H]1CN([C@H](C)CO)C(=O)c2cc(NC(=O)Nc3ccccc3)ccc2O[C@@H](C)CCCCO[C@@H]1CN(C)Cc1ccncc1 | 6.95% |
| CC(C)c1cc(C(=O)N/N=C/C(Br)=C/c2ccccc2)n[nH]1 | 74.5% (active) |
| COc1ccc(C#Cc2ccc([C@H]3[C@@H](CO)N4CCCCN(C(=O)Nc5ccccc5)C[C@H]34)cc2)cc1 | 85.6% (active) |
| C[C@@H]1CCCCO[C@H](CN(C)Cc2ccncc2)[C@H](C)CN([C@H](C)CO)C(=O)c2cc(NC(=O)Nc3ccccc3)ccc2O1 | 18.7% |
| Cc1ccccc1S(=O)(=O)N[C@@H]1CC[C@@H](CCNS(=O)(=O)c2cccc(F)c2)O[C@H]1CO | 20.4% |
| CC1Cc2ccccc2N1C(=O)CSc1nnc(-c2ccc(S(=O)(=O)N3CCCC3)cc2)n1C (stereo not drawn) | 20.8% |
| O=C1NC(c2cc3c(cc2Cl)OCO3)Oc2ccccc21 (stereo not drawn) | -6.52% |
| C[C@@H]1CCCCO[C@H](CN(C)Cc2ccncc2)[C@@H](C)CN([C@H](C)CO)C(=O)c2cc(NC(=O)CCCN(C)C)ccc2O1 | -4.23% |
| Cc1noc(C)c1S(=O)(=O)Nc1ccc2c(c1)C(=O)N([C@H](C)CO)C[C@@H](C)[C@H](CN(C)C(=O)NC(C)C)OCCCC[C@@H](C)O2 | 16.4% |
| CN1CCN(C(=O)Cn2c(C(F)(F)F)nc3ccccc32)CC1 | 1.81% |
| Cc1nn(CC(=O)Nc2ccc(N(C)C)cc2)c(C)c1[N+](=O)[O-] | 13.9% |
| Cn1cnc(S(=O)(=O)N2C[C@H](O)COC[C@@H]3O[C@H](CC(=O)NC4CCCC4)CC[C@H]32)c1 | -34% |
| O=C(C1CCC1)N1C[C@H]2[C@@H](c3ccccc31)[C@@H](CO)N2C(=O)c1ccccc1F | 5.48% |
| CCCc1cn(CC[C@H]2CC[C@@H](NS(=O)(=O)c3ccccc3Cl)[C@@H](CO)O2)nn1 | -2.22% |
| C[C@@H]1CCCCO[C@@H](CN(C)C(=O)Nc2cccc3ccccc23)[C@H](C)CN([C@@H](C)CO)C(=O)c2cc(NS(=O)(=O)c3ccccc3)ccc2O1 | 22.1% |
| O=C(NNC(=S)NC(=O)c1cn(-c2ccccc2)nc1-c1ccccc1)c1ccncc1 | -7.23% |
| Cc1ccc(-c2cnc3c(c2)C(=O)N([C@H](C)CO)C[C@H](C)[C@@H](CN(C)C(=O)c2cccc(F)c2)O3)cc1 | 6.03% |
| Cc1ccc(S(=O)(=O)N(C)C[C@@H]2Oc3cc(C4=CCCC4)ccc3S(=O)(=O)N([C@@H](C)CO)C[C@@H]2C)cc1 | 36.4% |
| C[C@H](CO)N1C[C@H](C)[C@H](CN(C)C(=O)Nc2ccc3c(c2)OCO3)Oc2cc(C#Cc3ccncc3)ccc2S1(=O)=O | 72.2% (active) |
| CCNC(=O)Nc1ccc2c(c1)C(=O)N(C)[C@H]1CC[C@@H](CC(=O)N[C@H](C)c3ccccc3)O[C@@H]1CO2 | -19% |
| C[C@H](CO)N1C[C@H](C)[C@H](CN(C)S(=O)(=O)c2ccc(F)cc2)OCCCC[C@H](C)Oc2ccc(NS(=O)(=O)c3ccc(Cl)cc3)cc2C1=O | 87.4% (active) |
| C[C@H](NC(=O)C[C@@H]1CC[C@@H]2[C@H](COC[C@@H](O)CN2C(=O)Nc2cc(Cl)cc(Cl)c2)O1)c1ccccc1 | 49.2% |
| CC1Cc2ccccc2N1C(=O)CSc1nnc(C2CC2)n1C (stereo not drawn) | 78.3% (active) |
| CN(C)C(=O)c1ccc(-c2ccc([C@H]3[C@H](CO)N4C(=O)CN(C(=O)C5CCCC5)C[C@@H]34)cc2)cc1 | -16.1% |
| O=C(Cc1ccccc1)N1CC2(C1)[C@H](c1ccccc1)[C@@H](CO)N2C(=O)c1cccnc1 | -7.25% |
